# Test results reported in PubChem BioAssay AID1159580 (chemical genetic matrix, 2015).
# “And” between values parts separate entries of the source, which are not always exact repeats. Equal entries are not always repeated. The campaign covered roughly 5,500 compounds. About 2,000 (36%) were called active. Another 18% or so got no clear call; they are omitted. The list shows a part of the results. Unmarked numbers belong to inactive results. Cut-off read from the data, not from the text of the source: active = normalized growth mostly below about 0.91 (no sharp cut-off); inconclusive = no clear call, values can overlap the other calls; inactive = mostly above about 0.92.
# Assay: chemical genetic growth profiling, strain panel (AID 1159580);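 note: tested at 20 µM; growth read once vehicle control cultures reached saturation at 30 °C; 1 = growth at the plate median or of vehicle wells; lower values mean less growth of the strain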
# Conditions: growth OD
structure (smiles),measurement,setting,value
COC(=O)c1c(C)cc(OC(=O)c2c(C)cc(O)c(C=O)c2O)c(C)c1O,normalized growth,"S. cerevisiae deletion strains, locus YAL013W, strain DEP1, hits give low values",0.93
same,normalized growth,"S. cerevisiae deletion strains, locus YBR021W, strain FUR4, hits give low values",1.05
same,normalized growth,"S. cerevisiae deletion strains, locus YBR229C, strain ROT2, hits give low values",1
same,normalized growth,"S. cerevisiae deletion strains, locus YCL029C, strain bik1, hits give low values",0.994
same,normalized growth,"S. cerevisiae deletion strains, locus YDL035C, strain GPR1, hits give low values",0.994
same,normalized growth,"S. cerevisiae deletion strains, locus YDL074C, strain BRE1, hits give low values",1.03
same,normalized growth,"S. cerevisiae deletion strains, locus YDL101C, strain DUN1, hits give low values",1.01
same,normalized growth,"S. cerevisiae deletion strains, locus YDL185W, strain tfp1, hits give low values",0.991
same,normalized growth,"S. cerevisiae deletion strains, locus YDL192W, strain arf1, hits give low values",0.934
same,normalized growth,"S. cerevisiae deletion strains, locus YDR101C, strain arx1, hits give low values",0.994
same,normalized growth,"S. cerevisiae deletion strains, locus YDR162C, strain NBP2, hits give low values",0.899
same,normalized growth,"S. cerevisiae deletion strains, locus YDR318W, strain mcm21, hits give low values",0.934
same,normalized growth,"S. cerevisiae deletion strains, locus YDR388W, hits give low values",0.988
same,normalized growth,"S. cerevisiae deletion strains, locus YDR502C, strain sam2, hits give low values",0.984
same,normalized growth,"S. cerevisiae deletion strains, locus YEL061C, strain CIN8, hits give low values",0.971
same,normalized growth,"S. cerevisiae deletion strains, locus YER110C, hits give low values",1.03
same,normalized growth,"S. cerevisiae deletion strains, locus YER155C, strain BEM2, hits give low values",1.03
same,normalized growth,"S. cerevisiae deletion strains, locus YER167W, strain BCK2, hits give low values",0.999
same,normalized growth,"S. cerevisiae deletion strains, locus YGL078C, strain dbp3, hits give low values",1.01
same,normalized growth,"S. cerevisiae deletion strains, locus YGL086W, strain mad1, hits give low values",0.942
same,normalized growth,"S. cerevisiae deletion strains, locus YGL248W, strain PDE1, hits give low values",0.98
same,normalized growth,"S. cerevisiae deletion strains, locus YGR078C, strain PAC10, hits give low values",0.971
same,normalized growth,"S. cerevisiae deletion strains, locus YGR135W, strain pre9, hits give low values",0.893 (active)
same,normalized growth,"S. cerevisiae deletion strains, locus YGR229C, strain SMI1, hits give low values",0.919
same,normalized growth,"S. cerevisiae deletion strains, locus YGR252W, strain gcn5, hits give low values",1.01
same,normalized growth,"S. cerevisiae deletion strains, locus YHR030C, strain SLT2, hits give low values",0.999 and 0.975
same,normalized growth,"S. cerevisiae deletion strains, locus YHR079C, strain IRE1 (second series), hits give low values",0.999
same,normalized growth,"S. cerevisiae deletion strains, locus YHR079C, strain IRE1, hits give low values",0.978
same,normalized growth,"S. cerevisiae deletion strains, locus YHR094C, strain hxt1, hits give low values",1
same,normalized growth,"S. cerevisiae deletion strains, locus YHR129C, strain ARP1, hits give low values",0.963
same,normalized growth,"S. cerevisiae deletion strains, locus YHR200W, strain rpn10, hits give low values",0.962
same,normalized growth,"S. cerevisiae deletion strains, locus YIL066C, strain RNR3, hits give low values",0.985
same,normalized growth,"S. cerevisiae deletion strains, locus YIL073C, strain SPO22, hits give low values",1.02
same,normalized growth,"S. cerevisiae deletion strains, locus YIL125W, strain kgd1, hits give low values",0.991
same,normalized growth,"S. cerevisiae deletion strains, locus YIR030C, strain dcg1, hits give low values",1.03
same,normalized growth,"S. cerevisiae deletion strains, locus YJL095W, strain BCK1, hits give low values",0.975 and 0.987
same,normalized growth,"S. cerevisiae deletion strains, locus YJL134W, strain LCB3, hits give low values",1.01
same,normalized growth,"S. cerevisiae deletion strains, locus YJL168C, strain set2, hits give low values",1.01
same,normalized growth,"S. cerevisiae deletion strains, locus YJL187C, strain SWE1 (second series), hits give low values",0.972
same,normalized growth,"S. cerevisiae deletion strains, locus YJR043C, strain POL32, hits give low values",0.971
same,normalized growth,"S. cerevisiae deletion strains, locus YJR066W, strain TOR1, hits give low values",0.919
same,normalized growth,"S. cerevisiae deletion strains, locus YKL068W, hits give low values",1.03
same,normalized growth,"S. cerevisiae deletion strains, locus YKL085W, strain MDH1 (second series), hits give low values",0.987
same,normalized growth,"S. cerevisiae deletion strains, locus YKL085W, strain MDH1, hits give low values",0.987
same,normalized growth,"S. cerevisiae deletion strains, locus YKR001C, strain vps1, hits give low values",0.891 (active)
same,normalized growth,"S. cerevisiae deletion strains, locus YLR039C, strain RIC1, hits give low values",0.947
same,normalized growth,"S. cerevisiae deletion strains, locus YLR058C, strain SHM2, hits give low values",0.957
same,normalized growth,"S. cerevisiae deletion strains, locus YLR102C, strain apc9, hits give low values",1.02
same,normalized growth,"S. cerevisiae deletion strains, locus YLR113W, strain HOG1, hits give low values",0.995
same,normalized growth,"S. cerevisiae deletion strains, locus YLR262C, strain YPT6, hits give low values",0.933
same,normalized growth,"S. cerevisiae deletion strains, locus YLR268W, strain sec22, hits give low values",0.916
same,normalized growth,"S. cerevisiae deletion strains, locus YLR330W, strain CHS5, hits give low values",1.01
same,normalized growth,"S. cerevisiae deletion strains, locus YLR342W, strain FKS1 (second series), hits give low values",1.07
same,normalized growth,"S. cerevisiae deletion strains, locus YLR371W, strain rom2, hits give low values",0.99
same,normalized growth,"S. cerevisiae deletion strains, locus YLR418C, strain cdc73, hits give low values",0.924
same,normalized growth,"S. cerevisiae deletion strains, locus YML016C, strain PPZ1, hits give low values",1
same,normalized growth,"S. cerevisiae deletion strains, locus YML032C, strain rad52, hits give low values",0.96
same,normalized growth,"S. cerevisiae deletion strains, locus YML124C, strain tub3, hits give low values",1
same,normalized growth,"S. cerevisiae deletion strains, locus YMR078C, strain ctf18, hits give low values",1.02
same,normalized growth,"S. cerevisiae deletion strains, locus YMR223W, strain ubp8, hits give low values",0.938
same,normalized growth,"S. cerevisiae deletion strains, locus YMR263W, strain SAP30, hits give low values",0.987
same,normalized growth,"S. cerevisiae deletion strains, locus YMR307W, strain GAS1, hits give low values",0.789
same,normalized growth,"S. cerevisiae deletion strains, locus YNL067W, strain RPL9B, hits give low values",0.972
same,normalized growth,"S. cerevisiae deletion strains, locus YNL183C, strain NPR1, hits give low values",0.917
same,normalized growth,"S. cerevisiae deletion strains, locus YNL233W, strain BNI4, hits give low values",0.982
same,normalized growth,"S. cerevisiae deletion strains, locus YNL250W, strain rad50, hits give low values",0.988
same,normalized growth,"S. cerevisiae deletion strains, locus YNL271C, strain bni1, hits give low values",1.03
same,normalized growth,"S. cerevisiae deletion strains, locus YNL298W, strain CLA4, hits give low values",1.01
same,normalized growth,"S. cerevisiae deletion strains, locus YNL307C, strain MCK1, hits give low values",1.01
same,normalized growth,"S. cerevisiae deletion strains, locus YNR052C, strain pop2, hits give low values",1
same,normalized growth,"S. cerevisiae deletion strains, locus YOL006C, strain TOP1, hits give low values",1.06
same,normalized growth,"S. cerevisiae deletion strains, locus YOL012C, strain htz1",0.816
same,normalized growth,"S. cerevisiae deletion strains, locus YOL147C, strain pex11, hits give low values",1.04
same,normalized growth,"S. cerevisiae deletion strains, locus YOR061W, strain CKA2, hits give low values",1
same,normalized growth,"S. cerevisiae deletion strains, locus YOR069W, strain VPS5, hits give low values",1
same,normalized growth,"S. cerevisiae deletion strains, locus YOR136W, strain idh2, hits give low values",1.02
same,normalized growth,"S. cerevisiae deletion strains, locus YOR144C, strain elg1, hits give low values",1.01
same,normalized growth,"S. cerevisiae deletion strains, locus YOR184W, strain ser1, hits give low values",0.931
same,normalized growth,"S. cerevisiae deletion strains, locus YOR231W, strain MKK1, hits give low values",0.981
same,normalized growth,"S. cerevisiae deletion strains, locus YOR316C, strain cot1, hits give low values",1.03
same,normalized growth,"S. cerevisiae deletion strains, locus YPL256C, strain CLN2, hits give low values",0.988
same,normalized growth,"S. cerevisiae deletion strains, locus YPR119W, strain clb2, hits give low values",0.996
same,normalized growth,"S. cerevisiae deletion strains, locus YPR141C, strain kar3, hits give low values",1
same,normalized growth,"S. cerevisiae deletion strains, locus YPR163C, strain tif3, hits give low values",1.01
same,normalized growth,"S. cerevisiae deletion strains, locus YPR167C, strain met16, hits give low values",0.963
same,normalized growth,"S. cerevisiae deletion strains, strain wtn01, hits give low values",0.948
same,normalized growth,"S. cerevisiae strains, strain wild type, hits give low values",0.926
